The text below walks through data of ChEMBL document CHEMBL3988442, “University of Dundee, Small-Polar-MMV Screening Library” (2021).

Molecules are shown by their SMILES. Hit rate of the full screen: of about 48,000 compounds, about 13,000 (27%) showed an effect of 50% or more. The list shows a part of the results.

The experiment concerns Wolbachia pipientis. As to the kind of experiment: Anti-Wolbachia Cell-Based Screen. Type of experiment: functional. More on the design: scale not given: in the data most compounds retested in dose-response had high values. The note with it: 5 µM.
For `C[S+]([O-])c1nncn1CC(=O)c1ccc2c(c1)CCO2` (configuration not stated), the “Percent Effect” value is reported as -1.094%.
Consider `COCCNC(=O)c1cnc(C)nc1C`, for which the “Percent Effect” value amounted to -12.85%.
The result for `CCn1cc(NC(=O)Nc2ccc3c(c2)OCCO3)cn1` reads 131.1%.
On to `COC(=O)C(NC(=O)C1CC1)c1cc(F)ccc1F` (configuration not stated), for which the “Percent Effect” value amounted to 87.91%.
The result for `O=C(NCCN1CCCC1)c1cc2c(s1)CCN2c1ncccn1` reads 97.7%; that for `CCCn1cnnc1CNC1CCSC1` (configuration not stated), 5.781%.
For the compound `Cc1nn(C)c(C)c1C1CCCN1Cc1cccc(C(N)=O)c1` (configuration not stated), the “Percent Effect” value was 1.349%.
As to `Cn1ccnc1CN1CCCC(CO)(CCc2ccccc2)C1` (configuration not stated), the “Percent Effect” value was 4.446%.
As for `Cc1c(CNC(=O)c2cn(CCC3CCCCN3)nn2)cnn1C` (configuration not stated), the “Percent Effect” value is recorded as 10.08%.
Take `O=c1[nH]c(N2CCOCC2)nc2c1CN(Cc1cccnc1)CC2`: the “Percent Effect” value was 111.6%.
The result for `Br.Cn1nccc1CN1CCOC(c2cccc(-c3cncnc3)n2)C1` (configuration not stated) reads 91.95%; that for `Cc1cc(C)n(CC(=O)N2CCCCC2CCN(C)C)c(=O)n1` (configuration not stated), 101.4%; that for `Cc1cc(C)c(CNC(=O)N2CCN(c3cnccn3)CC2)c(=O)[nH]1`, -4.919%.
On to `CC(=O)N1CCc2c(nc(-c3ccncc3)nc2N(C)CC(O)CO)C1` (configuration not stated), for which the “Percent Effect” value is 4.037%.
`CN(Cc1ccccc1)C1(C(=O)NC(C)(C)CO)Cc2ccccc2C1`: the “Percent Effect” value is 8.937%.
The result for `CN(CCN1CCCCCC1)C(=O)c1cc(CN2CCC(O)CC2)on1` reads -8.784%; that for `CCc1ccc(CN(C/C=C/c2ccccc2)CCOC)nc1`, -1.399%; that for `CCCc1c(C(=O)NC2CCCC2)nnn1-c1ccc(OC)cc1`, 0.3347%.
For `CC(C)NC(=O)c1ccc2c(c1)nc1n2CCN(C(C)C)C1`, the “Percent Effect” value worked out at -1.576%.
As for `CN(C)S(=O)(=O)N1CCC(OCCCc2ccccc2)C1` (configuration not stated), the “Percent Effect” value is listed as -12.64%.
Consider `CN1CCCN(C(=O)c2cc3c(s2)CCN3C(=O)C2CC2)CC1`, for which the “Percent Effect” value is 2.998%.
Regarding `CC(C)c1nnc(N2C[C@@H]3CC[C@H](C2)N(Cc2ccccc2)C3)s1`, the “Percent Effect” value was 104.2%.
Turning to `CN1CCC(N(Cc2ccccc2)C(=O)c2ccn3cncc3c2)CC1`, the “Percent Effect” value was -5.801%.
`Cc1cn(CC(=O)NC2CCC(C(=O)O)CC2)c2ccccc12` (configuration not stated): the “Percent Effect” value was -7.822%.
`CCn1nc(CC(C)C)cc1C(=O)N1CC(N2CCCCC2C)C1` (configuration not stated): the “Percent Effect” value was determined as 1.245%.
Consider `CC(C)CN1C(=O)C2(CCCC2)NC1c1c[nH]nc1-c1cccnc1` (configuration not stated), for which the “Percent Effect” value turned out to be -9.401%.
On to `C1CCC(N2CCCN(c3nc(C4CC4)no3)CC2)C1`, for which the “Percent Effect” value was determined as 19.76%.
`CCCNC(=O)N1CCN(Cc2cc(C)no2)CC1`: the “Percent Effect” value is listed as 1.77%.
The result for `C=C(C)COc1ccccc1C(=O)NCCCc1nnn[nH]1` reads 115.9%; that for `O=C(NCc1ccc(N2CCCC2)nc1)N1CCc2sccc2C1`, -1.896%; that for `N#Cc1ccc(SCCOCCO)c(F)c1`, -11.88%.
The result for `CCC(CNC(=O)c1cc(OC)ccc1Br)N1CCc2ccccc2C1` (configuration not stated) reads -23.56%; that for `CCC(=O)N1CSCC1C(=O)N(C)CCc1ccccc1` (configuration not stated), -0.07211%.
With `CCN(Cc1nc(-c2ccco2)no1)Cc1cccc2c1OCO2`, the “Percent Effect” value is given as -4.038%.
On to `COC(=O)C1CCN(C(=O)c2cccc(NS(C)(=O)=O)c2C)CC1`, for which the “Percent Effect” value is on record as 5.787%.
For the compound `CC(C)CC(NCc1cccs1)c1ccccn1` (configuration not stated), the “Percent Effect” value is 107.8%.
In the case of `O=C(O)c1ccccc1-c1ccc(CN2CCCC(O)C2)cc1` (configuration not stated), the “Percent Effect” value is on record as 104.1%.
The result for `CN(C)C[C@H]1C[C@@H](CO)CN(C(=O)CCc2nc(Cl)n[nH]2)C1` reads -2.145%; that for `CCc1nc(C)ncc1C(=O)N1CCN(CC)c2ccccc21`, -9.426%.
In the case of `c1c[nH]c(CN2CCCC(Cc3ccc(NC4CCCC4)nn3)C2)n1` (configuration not stated), the “Percent Effect” value came to 81.53%.
The result for `Cc1ccc(C(NC(=O)C2CC2)c2cccc(S(C)(=O)=O)c2)cc1` (configuration not stated) reads 85.76%.
Turning to `CCN1CCCC1CNCc1cc2cc3c(cc2[nH]c1=O)OCCO3` (configuration not stated), the “Percent Effect” value came to 90.42%.
Take `CC(C)(C)c1ccc2c(c1)CCN2C(=O)c1[nH]c(=O)[nH]c(=O)c1N`: the “Percent Effect” value is reported as 1.564%.
On to `CCc1cc2cc(OC)c(OC)cc2nc1SCCN1CCCCC1.Cl`, for which the “Percent Effect” value amounted to 130.7%.
Regarding `COc1nc(C)c(C(=O)N(C)Cc2nc(-c3ccccn3)no2)s1`, the “Percent Effect” value was 6.707%.
As for `CNC(=O)[C@H]1C[C@@H]2CN(Cc3ccc(OC)cc3)C[C@H]1O2.O=C(O)C(F)(F)F`, the “Percent Effect” value was determined as 98.44%.
In the case of `Cn1ccnc1CN1CCC2(CC1)CN(Cc1ccccc1)C(=O)CO2.O=C(O)C(F)(F)F`, the “Percent Effect” value was -7.87%.
Take `O=c1c2sccc2ncn1Cc1cc(C2CC2)[nH]n1`: the “Percent Effect” value was found to be 88.09%.
The result for `Cc1cc(N2CCN(C(=O)CCc3scnc3C)CC2)nc(N)n1` reads 8.877%.
On to `Cc1nccn1CCN(C)c1cc(C(C)C)nc2ccnn12`, for which the “Percent Effect” value is listed as -21.61%.
`CC(C)=CCN1CCN(CCCOc2ccccc2)[C@H]2CS(=O)(=O)C[C@H]21`: the “Percent Effect” value is listed as -8.839%.
For `CCC[C@H]1CN(Cc2cncn2C)C[C@@H]1NC(=O)C1(COC)CCC1`, the “Percent Effect” value is on record as -8.158%.
As for `Cc1ccc(CN(CCN(C)C)Cc2ncc[nH]2)s1`, the “Percent Effect” value is -6.049%.
As for `COc1ccc(CN2CCC3(CC(C(=O)NCC(C)C)=NO3)C2)cc1` (configuration not stated), the “Percent Effect” value came to 91.98%.
Turning to `CCOc1cccc(CNC(C)c2ccc(-n3ccnc3)cc2)c1O` (configuration not stated), the “Percent Effect” value is reported as -2.856%.
Regarding `O=C(CSC1CCc2ccccc2NC1=O)NCCO` (configuration not stated), the “Percent Effect” value is listed as -0.2821%.
`CN1CCC(N2CCOC[C@H]2c2nc(-c3ccncc3)c[nH]2)CC1`: the “Percent Effect” value is on record as -3.647%.
The result for `COc1ccc(OC)c(CCC(=O)Nc2cc(C)n[nH]2)c1` reads -33.89%.
The result for `COCCNC(=O)C1CN(C(N)=O)Cc2ccnn2C1` (configuration not stated) reads 100.3%; that for `CN(C)[C@@H]1CO[C@H](CNC(=O)c2ccccc2)[C@H]1O`, 9.178%; that for `CCOc1cc(CNCc2ncc[nH]2)c(Cl)cc1OC(C)C`, -9.365%.
On to `CCSc1ccccc1C(=O)NCCn1nc(C(F)(F)F)n(C)c1=O`, for which the “Percent Effect” value is -21.23%.
With `Cn1cc(CNCCn2cccn2)c(-c2cccnc2)n1`, the “Percent Effect” value is 3.416%.
On to `O=C(NC[C@H]1OC[C@@H](NCc2ccccc2F)[C@@H]1O)c1ccc(F)cc1`, for which the “Percent Effect” value is reported as -2.288%.
On to `Cn1cc(C(=O)NC2CCN(Cc3ccn(C)c(=O)c3)CC2)cn1`, for which the “Percent Effect” value was -2.603%.
Turning to `CCc1nnc2n1CCN(C(=O)c1ccc(C(F)(F)F)nc1C)C2`, the “Percent Effect” value was 5.32%.
`Cc1noc(C(C)C)c1C(=O)NCc1cc(F)cc(F)c1`: the “Percent Effect” value is -8.359%.
Turning to `NC(=O)CCNC(=O)NCC1(c2ccccc2Cl)CCC1`, the “Percent Effect” value came out at -8.555%.
The result for `CC1CC2(CCN(C(=O)c3csnn3)CC2)c2ccccc21` (configuration not stated) reads 10.92%.
Turning to `CC(=O)N1C[C@@H]2CN(S(=O)(=O)C3CC3)CCO[C@@H]2C1`, the “Percent Effect” value is 81.74%.
The result for `CCN1CCN(S(=O)(=O)N2CCCC2)[C@H]2CS(=O)(=O)C[C@H]21` reads -2.731%; that for `CN(C)C(=O)N1CC(C(=O)NCC2CC2)C2(CCOCC2)C1` (configuration not stated), 105.7%.
For the compound `Cc1cc(CN2CCc3nn(C)c(=O)cc3C2)on1`, the “Percent Effect” value is recorded as 13.66%.
For `CC(C)N(CCNCc1ccc(C#N)cc1)C1CC1`, the “Percent Effect” value was -21.35%.
Turning to `Cc1cc(NCC2CCN(c3ccccc3)C2)n2ncnc2n1` (configuration not stated), the “Percent Effect” value is reported as 0.02222%.
In the case of `COc1ccc(-c2cc(C(=O)NCCCn3ccnc3C)n(C)n2)cc1`, the “Percent Effect” value was determined as 159.9%.
Turning to `CCc1csc(CNc2cc(C)nc(-c3cccnc3)n2)n1`, the “Percent Effect” value is on record as 113.3%.
Turning to `CCc1cnc2c(c1Nc1ccccc1OC)c(=O)n(C)c(=O)n2C`, the “Percent Effect” value was determined as 117.3%.
In the case of `CCSc1ccc(C(=O)N2CCCCC2C(=O)NC(C)(C)C)cn1` (configuration not stated), the “Percent Effect” value was 116.3%.
Take `O=c1cc(CN2CCCC2)nc2n1CCCN(CC1CCOCC1)C2`: the “Percent Effect” value is reported as 2.964%.
Consider `Cc1cc(CN2Cc3ccccc3CC2c2nnc(C)o2)no1` (configuration not stated), for which the “Percent Effect” value was found to be 108.3%.
The result for `COC(=O)C1CN(Cc2cc(F)ccc2Br)CCO1` (configuration not stated) reads -7.364%; that for `CS(=O)(=O)N1CC[C@]2(C[C@H](Oc3ccccn3)CO2)C1.O=C(O)C(F)(F)F`, 1.633%; that for `O=C(N[C@]12CC1CN(C(=O)c1ccco1)C2)c1ccoc1` (some centres not stated), -22.61%.
In the case of `NC(=O)CN1CCCN(C(=O)c2ccn(-c3ccc(F)cc3)n2)CC1`, the “Percent Effect” value is listed as 9.69%.
On to `CC(C)c1nnc(CN2CCN(C(C)c3nc(C4CC4)no3)CC2)o1` (configuration not stated), for which the “Percent Effect” value is listed as 138.5%.
As to `CN(C)C(=O)c1ccccc1NCCCOc1cccc(C#N)c1`, the “Percent Effect” value is reported as -15.07%.
For `CC(C)O[C@H]1CN(C(=O)CCN2CCCCO2)C[C@@H]1O`, the “Percent Effect” value is -9.995%.
In the case of `COC(=O)CCNC(=O)c1nnn(-c2ccccc2)c1C(F)(F)F`, the “Percent Effect” value is recorded as -9.818%.
The result for `CS(=O)(=O)NC1CCCN(C(=O)c2cccnc2)C1` (configuration not stated) reads 108.4%.
For `CN1Cc2ccccc2CC2(CCN(CCO)CC2)C1=O.O=C(O)C(F)(F)F`, the “Percent Effect” value is recorded as 115.9%.
Turning to `CC[C@H]1CN(S(C)(=O)=O)CC[C@H]1CC(=O)NCCSC`, the “Percent Effect” value is -2.393%.
As for `CN1CCCC(C(=O)N2CCC(Oc3ncccn3)CC2)C1` (configuration not stated), the “Percent Effect” value is listed as 16.76%.
The result for `COCCN1C(=O)[C@H]2CC[C@@H]1CN(C(=O)Cc1c(F)cccc1Cl)C2` reads -1.329%; that for `COC(C)(C)CC(C)NC(=O)Nc1ccccn1` (configuration not stated), 11.35%.
For `CCc1cc(C(=O)NCC2CCN(Cc3cccc(C#N)c3)C2)on1` (configuration not stated), the “Percent Effect” value is listed as 4.535%.
Take `CN1CCN(c2nc(-c3cnn(C)c3)cs2)CC1`: the “Percent Effect” value came to 4.898%.
For the compound `O=C(NCCOCCO)[C@@]12CNC[C@@H]1CN(C1CCCC1)C2`, the “Percent Effect” value turned out to be -7.865%.
Take `Cc1ccccc1CN1CCN(C(C)c2nc(C3CC3)no2)CC1` (configuration not stated): the “Percent Effect” value turned out to be 114.1%.
The result for `O=C(c1ccc(-n2ccnc2)cc1)N1CCN(c2cnccn2)CC1` reads 1.028%.
As to `O=C(c1ccc2[nH]ccc2c1)N1CCCCC1c1nc[nH]n1` (configuration not stated), the “Percent Effect” value was 5.747%.
The result for `COCCNc1ccc(CC2CCCN(Cc3c[nH]cn3)C2)nn1` (configuration not stated) reads 98.89%.
